These results are taken from ChEMBL document CHEMBL5598561, “ASAP - In vitro binding kinetics” (2024).

The experiment addresses Nonstructural protein 3 (Zika virus) (UniProt A0A024AXB9). The conditions noted are these: PRVABC59, Concentration 10.0 uM.

Each structure is given as a SMILES string.

Chain of Nonstructural protein 3 (Zika virus) (A0A024AXB9 as listed by the source): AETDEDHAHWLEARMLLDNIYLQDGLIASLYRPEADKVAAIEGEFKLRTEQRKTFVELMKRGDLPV

As to `N[C@H]1CCCc2ccc(NC(=O)c3cc(Cl)cc4[nH]ncc34)cc21`, the pKD (as a rule, the negative decadic logarithm of the KD, by convention in mol/L) stood at 5.29 (Immobilization level 3900.0 pg/mm2, Rmax 27.0 pg/mm2, ka 296746.451 M-1s-1, kd 1.513 1/s); 4.96 (Immobilization level 4900.0 pg/mm2, Rmax 56.0 pg/mm2, ka 115778.511 M-1s-1, kd 1.284 1/s); 5.12 (Immobilization level 5500.0 pg/mm2, Rmax 46.0 pg/mm2, ka 170057.868 M-1s-1, kd 1.305 1/s); 5.27 (Immobilization level 10000.0 pg/mm2, Rmax 44.0 pg/mm2, ka 295859.47 M-1s-1, kd 1.578 1/s); 5.25 (Immobilization level 12000.0 pg/mm2, Rmax 41.0 pg/mm2, ka 173417.805 M-1s-1, kd 0.975 1/s); 5.25 (Immobilization level 13000.0 pg/mm2, Rmax 62.0 pg/mm2, ka 213953.785 M-1s-1, kd 1.191 1/s).

As for `O=C(Nc1ccc2c(c1)CCNCC2)c1cc(Cl)cc2[nH]ncc12`, the pKD came to 5.66 (Immobilization level 3900.0 pg/mm2, Rmax 28.0 pg/mm2, ka 176787.489 M-1s-1, kd 0.385 1/s); 5.35 (Immobilization level 4900.0 pg/mm2, Rmax 58.0 pg/mm2, ka 81779.894 M-1s-1, kd 0.366 1/s); 5.43 (Immobilization level 5500.0 pg/mm2, Rmax 55.0 pg/mm2, ka 98394.506 M-1s-1, kd 0.363 1/s); 5.4 (Immobilization level 10000.0 pg/mm2, Rmax 51.0 pg/mm2, ka 117713.558 M-1s-1, kd 0.472 1/s); 5.55 (Immobilization level 12000.0 pg/mm2, Rmax 47.0 pg/mm2, ka 102680.383 M-1s-1, kd 0.29 1/s); 5.3 (Immobilization level 13000.0 pg/mm2, Rmax 85.0 pg/mm2, ka 77805.794 M-1s-1, kd 0.391 1/s).

Regarding `N[C@H]1CCc2ccc(NC(=O)c3cc(Cl)cc4[nH]ncc34)cc21`, the pKD stood at 5.57 (Immobilization level 3900.0 pg/mm2, Rmax 29.0 pg/mm2, ka 348858.596 M-1s-1, kd 0.945 1/s); 5.4 (Immobilization level 4900.0 pg/mm2, Rmax 45.0 pg/mm2, ka 214378.611 M-1s-1, kd 0.858 1/s); 5.53 (Immobilization level 5500.0 pg/mm2, Rmax 42.0 pg/mm2, ka 277409.149 M-1s-1, kd 0.816 1/s); 5.41 (Immobilization level 10000.0 pg/mm2, Rmax 43.0 pg/mm2, ka 267738.182 M-1s-1, kd 1.043 1/s); 5.47 (Immobilization level 12000.0 pg/mm2, Rmax 61.0 pg/mm2, ka 230496.11 M-1s-1, kd 0.784 1/s); 5.62 (Immobilization level 13000.0 pg/mm2, Rmax 48.0 pg/mm2, ka 351322.313 M-1s-1, kd 0.852 1/s).

With `O=C(Nc1ccc2c(c1)CNC2)c1cc(C(F)(F)F)cc2[nH]ccc12`, the negative logarithm of the KD (pKD) reads like this: (Immobilization level 3900.0 pg/mm2, Rmax 30.0 pg/mm2, ka 544431.648 M-1s-1, kd 0.73 1/s) 5.87; (Immobilization level 4900.0 pg/mm2, Rmax 46.0 pg/mm2, ka 302890.351 M-1s-1, kd 0.564 1/s) 5.73; (Immobilization level 5500.0 pg/mm2, Rmax 46.0 pg/mm2, ka 376673.864 M-1s-1, kd 0.583 1/s) 5.81; (Immobilization level 10000.0 pg/mm2, Rmax 31.0 pg/mm2, ka 377188.867 M-1s-1, kd 0.653 1/s) 5.76; (Immobilization level 12000.0 pg/mm2, Rmax 50.0 pg/mm2, ka 339395.125 M-1s-1, kd 0.433 1/s) 5.89; (Immobilization level 13000.0 pg/mm2, Rmax 43.0 pg/mm2, ka 290221.417 M-1s-1, kd 0.559 1/s) 5.71.

In the case of `O=C(Nc1ccc2c(c1)CNCCC2)c1cc(Cl)cc2[nH]ncc12`, the negative-log KD (pKD) is, setting by setting: (Immobilization level 3900.0 pg/mm2, Rmax 31.0 pg/mm2, ka 773276.281 M-1s-1, kd 0.645 1/s) 6.08; (Immobilization level 4900.0 pg/mm2, Rmax 48.0 pg/mm2, ka 455527.731 M-1s-1, kd 0.593 1/s) 5.89; (Immobilization level 5500.0 pg/mm2, Rmax 50.0 pg/mm2, ka 530646.741 M-1s-1, kd 0.578 1/s) 5.96; (Immobilization level 10000.0 pg/mm2, Rmax 36.0 pg/mm2, ka 650451.64 M-1s-1, kd 0.663 1/s) 5.99; (Immobilization level 12000.0 pg/mm2, Rmax 60.0 pg/mm2, ka 669381.958 M-1s-1, kd 0.419 1/s) 6.2; (Immobilization level 13000.0 pg/mm2, Rmax 48.0 pg/mm2, ka 553000.714 M-1s-1, kd 0.56 1/s) 5.99.

Regarding `CNC(=O)[C@H](Nc1ccc2c(c1)CNC2)c1cccc2[nH]ncc12`, the pKD runs as follows: (Immobilization level 3900.0 pg/mm2, Rmax 32.0 pg/mm2, ka 221759.296 M-1s-1, kd 2.211 1/s) 5; (Immobilization level 4900.0 pg/mm2, Rmax 43.0 pg/mm2, ka 260065.267 M-1s-1, kd 2.378 1/s) 5.04; (Immobilization level 5500.0 pg/mm2, Rmax 48.0 pg/mm2, ka 212060.721 M-1s-1, kd 2.045 1/s) 5.02; (Immobilization level 10000.0 pg/mm2, Rmax 60.0 pg/mm2, ka 93401.957 M-1s-1, kd 2.887 1/s) 4.51; (Immobilization level 12000.0 pg/mm2, Rmax 22.0 pg/mm2, ka 158759.097 M-1s-1, kd 1.348 1/s) 5.07; (Immobilization level 13000.0 pg/mm2, Rmax 39.0 pg/mm2, ka 126882.155 M-1s-1, kd 1.56 1/s) 4.91.

On to `N[C@H]1Cc2ccc(NC(=O)c3cc(Cl)cc4[nH]ncc34)cc2C1`, for which the pKD turned out to be 6.09 (Immobilization level 3900.0 pg/mm2, Rmax 32.0 pg/mm2, ka 340293.713 M-1s-1, kd 0.278 1/s); 5.87 (Immobilization level 4900.0 pg/mm2, Rmax 50.0 pg/mm2, ka 211944.111 M-1s-1, kd 0.288 1/s); 5.9 (Immobilization level 5500.0 pg/mm2, Rmax 52.0 pg/mm2, ka 230237.04 M-1s-1, kd 0.293 1/s); 5.94 (Immobilization level 10000.0 pg/mm2, Rmax 43.0 pg/mm2, ka 451655.452 M-1s-1, kd 0.518 1/s); 5.73 (Immobilization level 12000.0 pg/mm2, Rmax 66.0 pg/mm2, ka 170946.752 M-1s-1, kd 0.316 1/s); 5.86 (Immobilization level 13000.0 pg/mm2, Rmax 60.0 pg/mm2, ka 295502.849 M-1s-1, kd 0.406 1/s).

In the case of `Cc1ncc(Br)cc1C(=O)Nc1ccc2c(c1)CNC2`, the pKD is, setting by setting: (Immobilization level 3900.0 pg/mm2, Rmax 35.0 pg/mm2, ka 305396.759 M-1s-1, kd 1.511 1/s) 5.3; (Immobilization level 4900.0 pg/mm2, Rmax 50.0 pg/mm2, ka 284203.309 M-1s-1, kd 1.434 1/s) 5.3; (Immobilization level 5500.0 pg/mm2, Rmax 66.0 pg/mm2, ka 223031.106 M-1s-1, kd 1.457 1/s) 5.18; (Immobilization level 12000.0 pg/mm2, Rmax 11.0 pg/mm2, ka 147874.405 M-1s-1, kd 1.474 1/s) 5; (Immobilization level 13000.0 pg/mm2, ka 192202.373 M-1s-1, kd 1.118 1/s) 5.24.

With `CNCc1ccc(NC(=O)c2cc(Cl)cc3[nH]ncc23)cc1`, the pKD (Immobilization level 3900.0 pg/mm2, Rmax 37.0 pg/mm2, ka 226628.924 M-1s-1, kd 2.375 1/s) came to 4.98; the pKD (Immobilization level 4900.0 pg/mm2, Rmax 68.0 pg/mm2, ka 224620.672 M-1s-1, kd 2.867 1/s) came to 4.89; the pKD (Immobilization level 5500.0 pg/mm2, Rmax 65.0 pg/mm2, ka 234270.717 M-1s-1, kd 2.589 1/s) amounted to 4.96; the pKD (Immobilization level 10000.0 pg/mm2, Rmax 32.0 pg/mm2, ka 593939.753 M-1s-1, kd 4.324 1/s) worked out at 5.14; the negative logarithm of the KD (pKD) (Immobilization level 12000.0 pg/mm2, Rmax 64.0 pg/mm2, ka 470578.84 M-1s-1, kd 3.187 1/s) came out at 5.17; the negative-log KD (pKD) (Immobilization level 13000.0 pg/mm2, Rmax 38.0 pg/mm2, ka 481481.04 M-1s-1, kd 3.216 1/s) stood at 5.17.

Take `O=C(Nc1ccc2c(c1)CNC2)c1cc(Br)cc2[nH]ncc12`: the pKD is, setting by setting: (Immobilization level 3900.0 pg/mm2, Rmax 38.0 pg/mm2, ka 289981.015 M-1s-1, kd 0.089 1/s) 6.51; (Immobilization level 4900.0 pg/mm2, Rmax 58.0 pg/mm2, ka 168121.167 M-1s-1, kd 0.102 1/s) 6.21; (Immobilization level 5500.0 pg/mm2, Rmax 62.0 pg/mm2, ka 169991.939 M-1s-1, kd 0.118 1/s) 6.16; (Immobilization level 10000.0 pg/mm2, Rmax 73.0 pg/mm2, ka 76775.421 M-1s-1, kd 0.125 1/s) 5.79; (Immobilization level 12000.0 pg/mm2, Rmax 147.0 pg/mm2, ka 18302.495 M-1s-1, kd 0.037 1/s) 5.69; (Immobilization level 13000.0 pg/mm2, Rmax 120.0 pg/mm2, ka 46201.966 M-1s-1, kd 0.079 1/s) 5.76.

`NCc1ccc(NC(=O)c2cc(Cl)cc3[nH]ncc23)cc1`: the pKD was found to be 5.11 (Immobilization level 3900.0 pg/mm2, Rmax 39.0 pg/mm2, ka 344993.29 M-1s-1, kd 2.713 1/s); 4.99 (Immobilization level 4900.0 pg/mm2, Rmax 52.0 pg/mm2, ka 210233.557 M-1s-1, kd 2.157 1/s); 5.12 (Immobilization level 5500.0 pg/mm2, Rmax 46.0 pg/mm2, ka 296422.165 M-1s-1, kd 2.251 1/s); 5.14 (Immobilization level 10000.0 pg/mm2, Rmax 40.0 pg/mm2, ka 241734.917 M-1s-1, kd 1.766 1/s); 5.15 (Immobilization level 12000.0 pg/mm2, Rmax 57.0 pg/mm2, ka 217368.509 M-1s-1, kd 1.551 1/s); 5.27 (Immobilization level 13000.0 pg/mm2, Rmax 45.0 pg/mm2, ka 247269.193 M-1s-1, kd 1.32 1/s).
